The panel holds about 83,000 compounds, 20% with a hit somewhere; the sample as a whole holds those more often.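 The test compound was applied at a single concentration to cells in 96-well plates for 48 hours, and percent growth was recorded.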 Active and inactive are the calls of the source. Rule for the calls: active = growth percent below 10; inactive = the rest.
What was measured:
Assay in all cases: NCI-60 one-dose screen, 48 h (100 = growth as untreated, 0 = no growth, -100 = all killed)
Details in all cases: 10 µM unless noted
SK-MEL-2 melanoma = tested on: SK-MEL-2 melanoma
EKVX NSCLC = tested on: EKVX NSCLC
SN12C renal = tested on: SN12C renal
UO-31 renal = tested on: UO-31 renal
TK-10 renal = tested on: TK-10 renal
ACHN renal = tested on: ACHN renal
CAKI-1 renal = tested on: CAKI-1 renal
A498 renal = tested on: A498 renal
CCRF-CEM leukemia = tested on: CCRF-CEM leukemia
MOLT-4 leukemia = tested on: MOLT-4 leukemia
SR leukemia = tested on: SR leukemia
RPMI-8226 leukemia = tested on: RPMI-8226 leukemia
OVCAR-8 ovarian = tested on: OVCAR-8 ovarian
OVCAR-5 ovarian = tested on: OVCAR-5 ovarian
OVCAR-4 ovarian = tested on: OVCAR-4 ovarian
SK-OV-3 ovarian = tested on: SK-OV-3 ovarian
IGROV1 ovarian = tested on: IGROV1 ovarian
OVCAR-3 ovarian = tested on: OVCAR-3 ovarian
HS 578T breast = tested on: HS 578T breast
NCI/ADR-RES ovarian = tested on: NCI/ADR-RES ovarian

Measured: growth

Cc1cc2c(O)c(-c3cc(Cl)ccc3Cl)c3sc(=O)oc3c2cc1C
inactive: SK-MEL-2 melanoma 74% | EKVX NSCLC 94.6% | SN12C renal 66.9% | UO-31 renal 85.3% | TK-10 renal 113% | ACHN renal 79.8% | CAKI-1 renal 53.9% | A498 renal 30.1% | CCRF-CEM leukemia 53.8% | MOLT-4 leukemia 40.6% | SR leukemia 54.3% | RPMI-8226 leukemia 38.3% | OVCAR-8 ovarian 68.1% | OVCAR-5 ovarian 106% | OVCAR-4 ovarian 24.5% | SK-OV-3 ovarian 76.3% | IGROV1 ovarian 76.5% | OVCAR-3 ovarian 29.8% | HS 578T breast 76.4% | NCI/ADR-RES ovarian 85.3%

COc1cccc([C@H]2c3[nH]c4ccccc4c3C[C@H]3C(=O)N(CCCCCCC(=O)NO)CC(=O)N23)c1
active: SR leukemia 4.26%
inactive: SK-MEL-2 melanoma 60.1% | EKVX NSCLC 82.6% | SN12C renal 62.8% | UO-31 renal 62.5% | TK-10 renal 87.6% | ACHN renal 69.1% | CAKI-1 renal 75.1% | A498 renal 75.6% | CCRF-CEM leukemia 14% | MOLT-4 leukemia 18.5% | RPMI-8226 leukemia 14.6% | OVCAR-8 ovarian 65.6% | OVCAR-5 ovarian 62.1% | OVCAR-4 ovarian 62% | SK-OV-3 ovarian 77.1% | IGROV1 ovarian 64.4% | OVCAR-3 ovarian 64.7% | HS 578T breast 59.6% | NCI/ADR-RES ovarian 91.1%

COc1ccc(Cc2cc(-c3ccccc3)nn(Cc3ccccc3)c2=O)cc1OC
inactive: SK-MEL-2 melanoma 36.1% | EKVX NSCLC 14.4% | SN12C renal 20.2% | UO-31 renal 14.7% | TK-10 renal 49.8% | ACHN renal 27.1% | CAKI-1 renal 46.3% | CCRF-CEM leukemia 43% | SR leukemia 40.2% | RPMI-8226 leukemia 15.2% | OVCAR-8 ovarian 32.3% | OVCAR-5 ovarian 68.3% | OVCAR-4 ovarian 32.5% | SK-OV-3 ovarian 74.1% | IGROV1 ovarian 47% | OVCAR-3 ovarian 47.6% | HS 578T breast 66.6% | NCI/ADR-RES ovarian 30.2%
active: A498 renal -16.9% | MOLT-4 leukemia 9.1%

CCOC(=O)C(=Cc1cccc(Cl)c1)C(=O)OCC
inactive: SK-MEL-2 melanoma 25.3% | EKVX NSCLC 78.7% | SN12C renal 33.3% | CAKI-1 renal 61.5% | A498 renal 112% | MOLT-4 leukemia 13.4% | OVCAR-5 ovarian 13.9% | OVCAR-4 ovarian 59.9% | SK-OV-3 ovarian 100% | OVCAR-3 ovarian 33.8% | HS 578T breast 68%
active: UO-31 renal -56.2% | TK-10 renal 3.56% | ACHN renal -72.9% | CCRF-CEM leukemia -1.23% | SR leukemia 6.69% | RPMI-8226 leukemia -8.77% | OVCAR-8 ovarian -8.33% | IGROV1 ovarian 9.1% | NCI/ADR-RES ovarian 4.71%

C=CCn1c(SCC(=O)Nc2ccc(C(=O)/C=C/c3cc4cc(OC)ccc4nc3Cl)cc2)nnc1-c1ccc(Br)cc1
active: RPMI-8226 leukemia -19.8%
inactive: SK-MEL-2 melanoma 79.2% | EKVX NSCLC 87.4% | SN12C renal 81.5% | UO-31 renal 65.3% | TK-10 renal 93.5% | ACHN renal 92.1% | CAKI-1 renal 76.1% | A498 renal 89.5% | CCRF-CEM leukemia 58.5% | MOLT-4 leukemia 68.5% | SR leukemia 58.4% | OVCAR-8 ovarian 79.8% | OVCAR-5 ovarian 99.2% | OVCAR-4 ovarian 84.8% | SK-OV-3 ovarian 95.7% | IGROV1 ovarian 78.4% | OVCAR-3 ovarian 97.4% | HS 578T breast 89.2% | NCI/ADR-RES ovarian 92.3%

COc1cc2c(c(OC)c1OC)-c1ccc(OC)c(=O)cc1[C@@H](NC(=O)CCl)CC2
inactive: SK-MEL-2 melanoma 41.1% | EKVX NSCLC 74.3% | SN12C renal 19.3% | UO-31 renal 32.8% | TK-10 renal 34.1% | ACHN renal 25.4% | CAKI-1 renal 30.1% | CCRF-CEM leukemia 15.3% | MOLT-4 leukemia 20.9% | SR leukemia 36.3% | RPMI-8226 leukemia 20.3% | OVCAR-5 ovarian 22.4% | OVCAR-4 ovarian 42.7% | SK-OV-3 ovarian 15.5% | IGROV1 ovarian 14.1% | HS 578T breast 63.4%
active: A498 renal -4.98% | OVCAR-8 ovarian 8.53% | OVCAR-3 ovarian 8.93% | NCI/ADR-RES ovarian -39.4%

N#Cc1nc(-c2ccccc2)oc1S(=O)(=O)N1CCOCC1
active: ACHN renal -97.7% | CCRF-CEM leukemia -20.9% | MOLT-4 leukemia -16% | SR leukemia 1.09%
inactive: SK-MEL-2 melanoma 90.2% | EKVX NSCLC 106% | SN12C renal 74.1% | UO-31 renal 82.9% | TK-10 renal 94.5% | CAKI-1 renal 66.9% | A498 renal 89.7% | RPMI-8226 leukemia 76.5% | OVCAR-8 ovarian 59.8% | OVCAR-5 ovarian 103% | OVCAR-4 ovarian 84.2% | SK-OV-3 ovarian 103% | IGROV1 ovarian 88.5% | OVCAR-3 ovarian 15% | HS 578T breast 107% | NCI/ADR-RES ovarian 98.7%

CC(C)N1CN2C(=S)NC3C2N(C1)C(=S)N3C (stereo not given)
inactive: SK-MEL-2 melanoma 93.4% | EKVX NSCLC 103% | SN12C renal 97.6% | UO-31 renal 95.9% | TK-10 renal 97.2% | ACHN renal 117% | CAKI-1 renal 92.6% | A498 renal 102% | CCRF-CEM leukemia 94.8% | MOLT-4 leukemia 104% | SR leukemia 88.6% | RPMI-8226 leukemia 91.7% | OVCAR-8 ovarian 102% | OVCAR-5 ovarian 107% | OVCAR-4 ovarian 117% | SK-OV-3 ovarian 109% | IGROV1 ovarian 103% | OVCAR-3 ovarian 103% | HS 578T breast 95.6% | NCI/ADR-RES ovarian 106%
